Results on 92 compounds are retold here after PubChem BioAssay AID588852 (The Scripps Research Institute Molecular Screening Center, 2011).

In all, about 360,000 compounds went through this assay and about 4,600 (1.3%) were called active. The list comes from a sample in which actives are over-represented; it also holds similar structures and randomly drawn compounds. Values without a mark were called inactive.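 The calls were made as follows: active = percent inhibition above its own plate's cutoff, namely the mean of that plate's compound wells plus 3 SD; inactive = the rest.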

The assay deals with Muscarinic acetylcholine receptor M1 (Homo sapiens) (UniProt P11229). Kind of assay: CHRM1 blockers of acetylcholine calcium response – CHO-K1 cells, Fluo-8 calcium fluorescence, 1536-well, primary screen (AID 588852).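 Also: peak over basal fluorescence ratio during 140 s after agonist addition; 0% = ACh EC80 plus DMSO and 100% = DMSO alone without agonist.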 The note with it: CHO-K1 hM1, Fluo-8 calcium fluorescence, ACh EC80 antagonist; at 3 µM; stronger effect = higher value.
Sequence of Muscarinic acetylcholine receptor M1 (Homo sapiens) (P11229 whole entry, looked up): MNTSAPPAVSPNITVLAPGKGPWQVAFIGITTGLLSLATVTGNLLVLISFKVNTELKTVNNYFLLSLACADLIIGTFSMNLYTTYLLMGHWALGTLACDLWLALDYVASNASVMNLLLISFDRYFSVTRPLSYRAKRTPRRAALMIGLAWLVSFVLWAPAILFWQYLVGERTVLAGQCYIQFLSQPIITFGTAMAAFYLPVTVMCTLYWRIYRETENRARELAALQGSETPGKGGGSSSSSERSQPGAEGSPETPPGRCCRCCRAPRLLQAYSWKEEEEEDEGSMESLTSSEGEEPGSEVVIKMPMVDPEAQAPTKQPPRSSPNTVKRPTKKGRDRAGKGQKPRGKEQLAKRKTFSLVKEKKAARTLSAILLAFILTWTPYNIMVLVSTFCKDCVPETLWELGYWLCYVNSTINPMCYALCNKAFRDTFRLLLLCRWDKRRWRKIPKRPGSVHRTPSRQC
For orientation: inhibition means the relative decrease from the control value, in per cent. On to `C=CCC1(CC=C)CCCN1C(=O)c1cc(COc2ccc(-n3cncn3)cc2)on1`, for which the inhibition was 38.7% (active).

As to `CCc1noc(C)c1C(=O)N1CCCSC1=Nc1ccccc1OC`, the inhibition was 3.24%.

For the compound `CN(Cc1ccccc1)C(=O)c1ccc(COc2ccccc2)cc1`, the inhibition was -0.5%.

Regarding `COc1ccc(S(=O)(=O)NCCCCOc2ccc(Cl)cc2)cc1`, the inhibition is 32.6% (active).

As for `CC(C)(C)S(=O)N1Cc2cc(C(=O)NCCCN3CCOCC3)nc(-c3cccc(-c4cc5ccccc5o4)c3)c2[C@H]1CCO` (some centres not stated), the inhibition was -16.2%.

With `CCS(=O)(=O)Nc1ccc(C2=NN(S(=O)(=O)c3ccc(F)cc3)C(c3ccco3)C2)cc1` (configuration not stated), the inhibition is -7.75%.

On to `CC(=O)N1CCOc2ccc(S(=O)(=O)N3CCC(C(=O)Nc4ccccc4F)CC3)cc21`, for which the inhibition was -13.2%.

As to `COC(=O)c1ccc(COC(=O)c2cnc(Cl)c(Cl)c2)cc1`, the inhibition was -11.6%.

For the compound `Cc1ccccc1NC(=O)Cc1nc(COC(=O)CNC(=O)c2ccc(Cl)cc2Cl)cs1`, the inhibition was -13%.

With `Nc1nc2c(ncn2[C@@H]2O[C@H](CNS(=O)(=O)N3CCc4ccccc4C3)[C@@H](O)[C@H]2O)c(=O)[nH]1`, the inhibition was -4.64%.

Turning to `NC1=NC(=O)C2(COC(c3ccccc3Cl)OC2)S1` (configuration not stated), the inhibition is -9.62%.

Take `CCCCN1C(=O)/C(=C2/C=CC=CN2C)SC1=S`: the inhibition is 37.9% (active).

`CN(Cc1cccnc1)C(=O)c1cc(COc2ccc3ncccc3c2)on1`: the inhibition was 50% (active).

Regarding `O=C(O)C(c1ccccc1)C1(O)CCCCC1` (configuration not stated), the inhibition was -17.6%.

As to `O=[N+]([O-])c1ccc(CN2CC(N3CCC(c4ccccc4)CC3)CS2(=O)=O)cc1` (configuration not stated), the inhibition was 7.07%.

Consider `Cc1cc(OCC(=O)NC2CCN(C)CC2)ccc1[N+](=O)[O-]`, for which the inhibition is -1.71%.

Regarding `CCCCC[C@@H]1C=C(C(=O)OCC)[C@H](c2ccccc2)N1S(=O)(=O)c1ccc(C)cc1`, the inhibition is 7.33%.

As to `O=C(NCc1ccccc1Cl)C1CCN(c2ncnc3c2nc2n3CCCCC2)CC1`, the inhibition is -5.23%.

In the case of `Cc1ccccc1NC(=O)COc1cccc2c1CCNC2=O`, the inhibition was -7.58%.

In the case of `CCNC(=S)N(CCN(CC)CC)Cc1cc2cc3c(cc2[nH]c1=O)OCO3`, the inhibition is -13.5%.

For `Cc1cccc(-c2nc3ccc(C(=O)NCCN4CCN(C)CC4)cc3nc2-c2cccc(C)c2)c1`, the inhibition was 46.9% (active).

For `COC(=O)C1(S(=O)(=O)C2(C(=O)OC)CCCC2)CCCC1`, the inhibition was -1.25%.

In the case of `CCOC(=O)c1ccc(NC(=O)CS(=O)(=O)c2cn(CC)c3ccccc23)cc1`, the inhibition was -2.75%.

On to `OC[C@@H]1CN(Cc2ccc(-c3ccccc3)cc2)C[C@H](n2cnc3c(NC4CCCC4)ncnc32)O1`, for which the inhibition is 32% (active).

Regarding `CC(C)(C)NC(=O)COc1ccc(CNc2ccc3[nH]c(=O)[nH]c3c2)cc1`, the inhibition is -1.62%.

`Cc1ccc(S(=O)(=O)N2CCN(c3ncnc4ccccc34)CC2)cc1`: the inhibition is 35.8% (active).

On to `O=C1CCN(CCc2ccccc2)CCN1CCOc1ccccc1`, for which the inhibition is -21.3%.

As for `CCOC(=O)c1[nH]c2ccc(OC)cc2c1NC(=O)N1CCOCC1`, the inhibition is -21.5%.

Regarding `CCCCN(C)C(=O)c1ccc2c(c1)N(CC)C(=O)c1ccccc1S2(=O)=O`, the inhibition was 37.7% (active).

Turning to `Cc1ccc(S(=O)(=O)c2nc(NCCCn3ccnc3)sc2Cl)cc1`, the inhibition is 29.2% (active).

With `COc1ccc(NC(=O)/C(N=Nc2cccc(S(=O)(=O)Nc3ccc(SC(F)F)cc3)c2)=C(\C)O)cc1`, the inhibition is -7.35%.

As for `CC(=O)N1CCCc2cc(S(=O)(=O)CCC(=O)N3CCN(c4ccccc4)CC3)ccc21`, the inhibition is -7.27%.

Consider `O=C(Nc1ccc2c(c1)OCCO2)C(C1CC1)N1CCC(Cc2ccccc2)CC1` (configuration not stated), for which the inhibition was 34.6%.

As for `O=C(COc1cccnc1[N+](=O)[O-])Nc1ccc(Cl)cc1F`, the inhibition is 3.68%.

In the case of `CC(C)C[C@H]1CNC(=S)N1C[C@H]1CCCN1C[C@H](Cc1ccc(O)cc1)N1C[C@H](Cc2ccc(O)cc2)N(CC2CCCCC2)C1=S`, the inhibition was 1.57%.

With `COc1ccc(CC2(CO)CCN(Cc3cnn(C)c3)CC2)cc1`, the inhibition was 1.8%.

With `Cc1ccc(S(=O)(=O)NCC(=O)N(CC(=O)NCC2CCCO2)c2cccc(F)c2)cc1` (configuration not stated), the inhibition was -7.09%.

Take `COCCCNC(=O)CN1C(=O)CSc2ccc(S(=O)(=O)N3CCOCC3)cc21`: the inhibition is -6.65%.

Consider `CN(C)CCNC(=O)c1ccc(-c2cn3c(-c4ccc(Oc5ccccc5)cc4)cnc3cn2)cc1`, for which the inhibition was -3.33%.

For the compound `CC(C)Cc1ccc(-c2cc3nc(NCc4cccc(Cl)c4)ccn3n2)cc1`, the inhibition is -8.68%.

With `Nc1nnc(SCC(=O)Nc2ccc3nc(SCC(=O)Nc4ccccc4)sc3c2)s1`, the inhibition is 30.3% (active).

Regarding `O=C(CSCc1ccc(Br)cc1)Nc1ccc(S(=O)(=O)N2CCCCCC2)cc1`, the inhibition is 4.8%.

In the case of `CC(=O)N1c2ccc(S(=O)(=O)N3CCCC(C(=O)Nc4ccc(C)cc4C)C3)cc2CC1C` (configuration not stated), the inhibition is -10.3%.

With `Cc1ccc2c(Cl)c(C(=O)NCCCn3ccnc3)sc2c1`, the inhibition was -10.2%.

Regarding `O=c1[nH]c2ccccc2n1C1CCN(CCOc2ccccc2)CC1`, the inhibition was 78.4% (active).

As for `CCN(CC)CCCC(C)n1c2nc(=O)[nH]c(=O)c-2nc2cc(Cl)ccc21` (configuration not stated), the inhibition is 49.8% (active).

Consider `CCOc1ccc(NC(=O)CN(C)C(=O)c2cccc(S(=O)(=O)N3CCCC3)c2)cc1OCC`, for which the inhibition is 7.19%.

Turning to `CCSc1nc2sc3c(c2c(=O)[nH]1)CC(C)(C)OC3`, the inhibition was -5.74%.

In the case of `Cc1ccc(C(=O)Nc2ccc3c(c2)OCCO3)cc1S(=O)(=O)N1CCOCC1`, the inhibition is -13.2%.

As to `CSc1ccc(CN2C(=O)NC3(CCCCCC3)C2=O)cc1`, the inhibition is 8.79%.

Consider `O=C(C=CC(=O)Nc1ccc(F)cc1F)Nc1ccc(F)cc1F`, for which the inhibition was -4.83%.

As for `CCOCCCNS(=O)(=O)Cc1ccccc1`, the inhibition was -12.6%.

On to `COCCn1c(=S)[nH]c2cc(C(=O)NCCc3ccc(OC)c(OC)c3)ccc2c1=O`, for which the inhibition is -6.48%.

Consider `O=C1OC(Cc2ccccc2)C(c2ccccc2)C1=O` (configuration not stated), for which the inhibition is -4.64%.

On to `O=C(O/N=C(/c1ccccc1)c1ccncc1)c1ccccc1[N+](=O)[O-]`, for which the inhibition was 0.78%.

`CC1CC(C)CN(CC(=O)N2c3ccccc3CCc3ccccc32)C1` (configuration not stated): the inhibition is 4.81%.

For the compound `COc1cc(OC)c(C2=NOC(C(=O)Nc3c(C)n(C)n(-c4ccccc4)c3=O)C2)cc1Cl` (configuration not stated), the inhibition is -4.11%.

Turning to `CCc1ccc2c(c1)NC(=O)C2(C)Cc1ccc(OC(F)(F)F)cc1` (configuration not stated), the inhibition is -13.1%.

As for `CC(=O)Nc1cccc(-c2ccnc3c2CC(C)(C(=O)NCc2ccco2)O3)c1` (configuration not stated), the inhibition is -8.07%.

Take `CCOC(=O)c1ccc(NC(=O)Cn2cnc3cc(C)c(C)cc32)cc1`: the inhibition is 37.4% (active).

Take `COc1ccccc1CN1CCN(Cc2cc(OC)c(OC)cc2OC)CC1`: the inhibition was -21.9%.

With `COc1ccc(-c2cc(NC=O)c3ncc(-c4cc(OC)c(OC)c(OC)c4)n3c2)c(OC)c1`, the inhibition was 5.71%.

Regarding `CCN(CC)CCN(C(=O)c1ccc2c(c1)CCCC2)c1nc2c(OC)cccc2s1`, the inhibition was 14.3%.

Regarding `CN(C)c1cc[n+](Cc2ccccc2)cc1`, the inhibition is 21.7%.

Regarding `O=C(CSc1nnc(-c2ccco2)o1)NCC(=O)c1ccccc1`, the inhibition is -3.08%.

Regarding `Cc1ccc(CN2CCN(Cc3ccc4ncccc4c3)CC2CCO)cc1` (configuration not stated), the inhibition is 5.31%.

As for `CCOC1CS(=O)(=O)CC1OCC` (configuration not stated), the inhibition was -4.01%.

In the case of `Cc1ccc(-c2cnc(C(O)c3cc(Cl)cc(Cl)c3)[nH]2)cc1` (configuration not stated), the inhibition is 10.3%.

As to `C/C=C/c1ccc(OCCCCN2CCC(C)CC2)c(OC)c1`, the inhibition is 10.4%.

Regarding `CCOc1ccc(Nc2nc(Cc3nnc(SCC(=O)c4ccc(C)cc4)o3)cs2)cc1`, the inhibition is 13% (active).

For `Cc1nc2nc(C)c(NS(=O)(=O)c3ccc(C(C)(C)C)cc3)c(=O)n2[nH]1`, the inhibition was 20.2% (active).

On to `CCn1cc(-c2cc(C(=O)O)on2)c(C)n1`, for which the inhibition is -5.04%.

For `CC(=O)N1CCN(Cc2cc(=O)oc3cc(C)ccc23)CC1`, the inhibition is -6.95%.

On to `O=C(O)C(c1cccs1)C1(O)CCCCC1` (configuration not stated), for which the inhibition was -1.29%.

For the compound `Cn1cccc1C(=O)NNC(=O)COc1ccc(Br)cc1`, the inhibition is -13%.

Turning to `CSc1ccccc1C(=O)Nc1cccc(C(C)=O)c1`, the inhibition is 0.3%.

On to `CCN(CC)CCNC(=O)c1ccc(NC(=O)c2cc(-c3ccncc3)nc3ccccc23)cc1`, for which the inhibition is 45.5% (active).

With `Cc1ccccc1NC(=S)NC(=O)Cc1ccc(Cl)cc1`, the inhibition was 14.3%.

As for `COc1cc(CN2CCN(Cc3ccc(C)cc3)CC2)c([N+](=O)[O-])cc1OC`, the inhibition is -6.59%.

Regarding `CCCc1nc2c3ccccc3ccn2c1Cc1ccccc1C(F)(F)F`, the inhibition is 0.78%.

As to `COc1cc(OC)cc(C(=O)NC(=S)N2CCN(c3ccc(C(F)(F)F)cc3[N+](=O)[O-])CC2)c1`, the inhibition was -3.37%.

Turning to `Cc1c(C(=O)OC(C)C)sc(NC(=O)c2cccnc2)c1C#N`, the inhibition is -3.46%.

For `COc1ccc(S(=O)(=O)NC(C)C(=O)NCc2ccncc2)cc1Cl` (configuration not stated), the inhibition is 25.1% (active).

`CN(C)N(C)C(=O)C(O)(c1ccccc1)c1ccccc1`: the inhibition is 17.7%.

For `O=C(CC[C@H]1O[C@@H](n2ccc(=O)[nH]c2=O)[C@H](O)[C@@H]1O)N[C@H](Cc1ccccc1)C(=O)NCCCN1CCCC1=O`, the inhibition is -9.33%.

In the case of `COc1ccc(-n2c(=O)[nH]c3cc(C(=O)NCCc4ccc(OC)c(OC)c4)ccc3c2=O)c(OC)c1`, the inhibition was -8.11%.

`CCNCCC(=O)N1c2ccccc2Sc2ccc(NC(=O)OCC)cc21`: the inhibition is 56% (active).

For the compound `Cc1cccc(C(=O)N2CCC(c3nc4ccccc4s3)CC2)c1`, the inhibition is 41.2% (active).

On to `CN(C)C(=O)c1cccc(-c2cnc3c(NC=O)cc(-c4ccc(F)cc4)cn23)c1`, for which the inhibition was -4.58%.

Turning to `CN1/C(=c2/s/c(=C3/C(=O)N(c4ccccc4)NC3=Nc3ccccc3)n(C)c2=O)C(C)(C)c2ccccc21`, the inhibition is 12.2%.

Take `CCCCCCC(O)(CCN1CCCCC1)c1ccccc1` (configuration not stated): the inhibition is 98.8% (active).

On to `Cc1ccc(C)c(NC(=O)C(OC(=O)c2ccc(C)s2)c2ccccc2)c1` (configuration not stated), for which the inhibition is -2.69%.
